Experiment [1] is described as follows: qHTS of pediatric cancer cell lines to identify multiple opportunities for drug repurposing: Primary screen for BT-12 cells (AID 1347101). Also: nearly all actives have a fitted effect of over 25% in size. The settings on record: BT-12 viability, CellTiter-Glo luminescence, 48 h; series mostly up to 57.3 µM. The procedure, abridged: (§1)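 Cells (500-1,000/well) rested 5 h, then received compounds for 48 h; metabolically active cells were measured by CellTiter-Glo luminescence. Final concentrations spanned up to 46 µM (MIPE, 11-point) or 0.59 nM-46 µM (NPC, 8-point) in primary screens, 11-point in follow-ups.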
Background: qHTS replaces the single test concentration by a dilution series.

Experiment [2] in a line: qHTS of pediatric cancer cell lines to identify multiple opportunities for drug repurposing: Primary screen for Rh18 cells (AID 1347102). Also: nearly all actives have a fitted effect of over 65% in size. The settings on record: Rh18 rhabdomyosarcoma viability, CellTiter-Glo luminescence, 48 h; series mostly up to 46 µM. The procedure, abridged: as §1
Experiment [3] in a line: qHTS of pediatric cancer cell lines to identify multiple opportunities for drug repurposing: Primary screen for OHS-50 cells (AID 1347103). Also: nearly all actives have a fitted effect of over 40% in size. Particulars: OHS-50 osteosarcoma viability, CellTiter-Glo luminescence, 48 h; series mostly up to 57.3 µM. Summed up:
as §1

Experiment [4] in a line: qHTS of pediatric cancer cell lines to identify multiple opportunities for drug repurposing: Primary screen for RD cells (AID 1347104). Also: nearly all actives have a fitted effect of over 55% in size. The settings on record: RD rhabdomyosarcoma viability, CellTiter-Glo luminescence, 48 h; series mostly up to 46 µM. Summed up:
(§2)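 Phenotypic viability qHTS, 48 h compound exposure, CellTiter-Glo luminescence read-out; multi-concentration dosing so that potency and efficacy derive directly from the primary screen's curves.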

The nature of experiment [5]: qHTS of pediatric cancer cell lines to identify multiple opportunities for drug repurposing: Confirmatory screen for A673 cells (AID 1347110).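 Also: cells exposed to compound for 48 h before the viability read; nearly all actives have a fitted effect of over 65% in size.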 Particulars: A673 Ewing sarcoma cell viability; series mostly up to 45.9 µM. The procedure, abridged: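 Cells plated at 500-1,000/well were treated five hours later with multi-point dilutions up to 46 µM final. After two days, CellTiter-Glo was added and luminescence read.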

Experiment [6] is described as follows: qHTS of pediatric cancer cell lines to identify multiple opportunities for drug repurposing: Confirmatory screen for SK-N-MC cells (AID 1347111).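 Also: cells exposed to compound for 48 h before the readout; nearly all actives have a fitted effect of over 70% in size.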 Particulars: SK-N-MC cell viability; series mostly up to 45.9 µM. The procedure, abridged: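 Seed 500-1,000 cells/well; rest 5 h at 37 degrees C. Pin-transfer compounds, 11-point titration. Incubate 48 h. Add CellTiter-Glo, 15 min RT, read luminescence.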

The nature of experiment [7]: qHTS of pediatric cancer cell lines to identify multiple opportunities for drug repurposing: Confirmatory screen for BT-12 cells (AID 1347112). Also: nearly all actives have a fitted effect of over 55% in size. The settings on record: BT-12 rhabdoid tumor cells, viability; series mostly up to 45.9 µM. The procedure, abridged: as §1
Experiment [8] can be described thus: qHTS of pediatric cancer cell lines to identify multiple opportunities for drug repurposing: Confirmatory screen for LAN-5 cells (AID 1347113). Also: nearly all actives have a fitted effect of over 65% in size. Particulars: LAN-5 neuroblastoma cell viability; series mostly up to 45.9 µM. The procedure, abridged:
as §1

The nature of experiment [9]: qHTS of pediatric cancer cell lines to identify multiple opportunities for drug repurposing: Confirmatory screen for DAOY cells (AID 1347114). Also: nearly all actives have a fitted effect of over 65% in size. The settings on record: DAOY medulloblastoma cells viability, cytotoxicity qHTS; series mostly up to 45.9 µM. The procedure, abridged:
(§3)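 Viability measured as metabolically active cells via CellTiter-Glo luminescence following 48 hours of compound exposure, 11-point dilutions in confirmatory testing. 500-1,000 cells/well plated 5 hours before dosing; controls were DMSO and 2.3 µM bortezomib.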

A short description of experiment [10]: qHTS of pediatric cancer cell lines to identify multiple opportunities for drug repurposing: Confirmatory screen for NB-EBc1 cells (AID 1347115).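 Also: cells exposed to compound for 48 h before the viability read; nearly all actives have a fitted effect of over 45% in size.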 The settings on record: NB-EBc1 neuroblastoma cells, viability (cytotoxicity); series mostly up to 45.9 µM. The procedure, abridged: as §1
Experiment [11] can be described thus: qHTS of pediatric cancer cell lines to identify multiple opportunities for drug repurposing: Confirmatory screen for BT-37 cells (AID 1347117). Also: nearly all actives have a fitted effect of over 55% in size. The settings on record: BT-37 pediatric cancer cells, viability; activity change, negative = cytotoxic: at 45.9 µM (top of the series). The procedure, abridged:
as §1

Experiment [12] can be described thus: qHTS of pediatric cancer cell lines to identify multiple opportunities for drug repurposing: Confirmatory screen for MG 63 (6-TG R) cells (AID 1347119). Also: nearly all actives have a fitted effect of over 55% in size. The settings on record: MG-63 (6-TG resistant) osteosarcoma viability; series mostly up to 45.9 µM. The procedure, abridged:
as §1

The nature of experiment [13]: qHTS of pediatric cancer cell lines to identify multiple opportunities for drug repurposing: Confirmatory screen for control Hh wild type fibroblast cells (AID 1347121). Also: nearly all actives have a fitted effect of over 70% in size. The settings on record: viability qHTS; series mostly up to 45.9 µM. The procedure, abridged: as §1
The nature of experiment [14]: qHTS of pediatric cancer cell lines to identify multiple opportunities for drug repurposing: Primary screen for control Hh wild type fibroblast cells (AID 1347106). Also: nearly all actives have a fitted effect of over 55% in size. The settings on record: Hh wild-type fibroblast viability, CellTiter-Glo luminescence, 48 h; series mostly up to 46 µM. The procedure, abridged:
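Viability after 48 h compound treatment at 37C, 500-1,000 cells/well, read as ATP luminescence with CellTiter-Glo. Primary screens used 11-point (MIPE, 0.78 nM-46 µM) or 8-point (NPC, 0.59 nM-46 µM) final concentrations; follow-up screens used 11-point dilutions.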

Experiment [15] is described as follows: qHTS of pediatric cancer cell lines to identify multiple opportunities for drug repurposing: Primary screen for Rh30 cells (AID 1347107). Also: nearly all actives have a fitted effect of over 75% in size. The settings on record: Rh30 rhabdomyosarcoma viability, CellTiter-Glo luminescence, 48 h; series mostly up to 46 µM. The procedure, abridged: as §1
Experiment [16] can be described thus: qHTS of pediatric cancer cell lines to identify multiple opportunities for drug repurposing: Primary screen for Rh41 cells (AID 1347108). Also: nearly all actives have a fitted effect of over 70% in size. The settings on record: Rh41 rhabdomyosarcoma viability, CellTiter-Glo luminescence, 48 h; series mostly up to 46 µM. The procedure, abridged:
as §2

A short description of experiment [17]: qHTS of pediatric cancer cell lines to identify multiple opportunities for drug repurposing: Confirmatory screen for NB1643 cells (AID 1347109). Also: nearly all actives have a fitted effect of over 45% in size. Particulars: NB1643 neuroblastoma cell viability; series mostly up to 45.9 µM. The procedure, abridged:
as §1

A short description of experiment [18]: qHTS of pediatric cancer cell lines to identify multiple opportunities for drug repurposing: Confirmatory screen for SJ-GBM2 cells (AID 1347116). Also: nearly all actives have a fitted effect of over 60% in size. The settings on record: SJ-GBM2 glioblastoma cells, viability; series mostly up to 45.9 µM. The procedure, abridged: as §3
Experiment [19] is described as follows: qHTS of pediatric cancer cell lines to identify multiple opportunities for drug repurposing: Confirmatory screen for TC32 cells (AID 1347118). Particulars: TC32 Ewing sarcoma cells viability qHTS; series mostly up to 45.9 µM. The procedure, abridged: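 qHTS, TC32, 48 h drug treatment, CellTiter-Glo luminescence as a proxy for metabolically active cells; primary top concentration 46 µM (MIPE 11-pt, NPC 8-pt); confirmatory 11-pt.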

Results filed as inconclusive are left out. Activity calls are given as the source filed them. Calls follow the shape of the dose curve; as a rule, active = well fitted curve in the direction sought with a large enough effect; inconclusive = small, poorly fitted or top-dose-only effect, or another doubt; inactive = no such curve, though single readings can be large; an effect the other way counts as inactive or inconclusive.

Drawing on PubChem BioAssay (NCATS), this text covers Potency for six molecules.
Potency is read from the fitted curve at half-maximal effect.

For `COc1cc2c(cc1OC)[C@@H]1C(=O)c3ccc4c(c3O[C@@H]1CO2)C=CC(C)(C)O4`, the Potency in [1] was 27.3 nM (active); in experiment [3], 172 nM (active); in [4], 264 nM (active); in experiment [5] it was 16500 nM (active); in [6], 2330 nM (active); in experiment [7], 1310 nM (active). Moreover, the Potency in experiment [8] is 3690 nM (active); in [9] it was 185 nM (active); in experiment [10], 827 nM (active); in experiment [11], 2080 nM (active); in experiment [12], 104 nM (active); in experiment [13], 293 nM (active). Also, the Potency entry in experiment [2] is “inactive”.
For `Cn1cc(CNCC2CCN(c3ncc(C(=O)NO)cn3)CC2)c2ccccc21`, the Potency in experiment [1] is 193 nM (active); in [2], 37.2 nM (active); in experiment [3] it was 86.3 nM (active); in experiment [4], 187 nM (active); in [14] it was 2640 nM (active); in experiment [15] it was 1180 nM (active). The Potency in experiment [16] is 148 nM (active); in experiment [17] it was 165 nM (active); in experiment [5] it was 104 nM (active); in experiment [7] it was 369 nM (active); in [9], 261 nM (active); in experiment [18], 208 nM (active). The Potency in experiment [12] was 131 nM (active); in experiment [13], 1310 nM (active).
As to `CN(C)c1ccc2cc(C(=O)N[C@@H](CCCN=C(N)CCl)C(=O)NCc3ccccc3)ccc2c1`, the Potency is 24300 nM (active) in experiment [1]; 20900 nM (active) in [2]; 4850 nM (active) in experiment [3]; 13200 nM (active) in [4]; 4690 nM (active) in experiment [15]; 14800 nM (active) in experiment [16].
In the case of `O=C1NC(=O)[C@@H](c2cn3c4c(cccc24)CCC3)[C@H]1c1c[nH]c2ccccc12`, the Potency is 2170 nM (active) in experiment [1]; 863 nM (active) in experiment [3]; 235 nM (active) in experiment [4]; 2080 nM (active) in experiment [9]; 1850 nM (active) in experiment [11]; 827 nM (active) in [19]. For the same molecule, the Potency in experiment [12] was 1170 nM (active). Also, the Potency entry in [2] and in experiment [15] was “inactive” each time.
As for `COc1ccc(S(=O)(=O)Nc2cccnc2Nc2ccc(O)cc2)cc1`, the Potency in experiment [1] is 432 nM (active); in [3], 306 nM (active); in [16], 187 nM (active); in [17], 522 nM (active); in [5] it was 928 nM (active); in [6], 2610 nM (active). For the same molecule, the Potency in experiment [7] was 3290 nM (active); in [8], 1650 nM (active); in [9], 369 nM (active); in [10], 2330 nM (active); in [11] it was 1310 nM (active); in [12], 465 nM (active). The Potency entry in experiment [2], in experiment [15] and in experiment [13] was “inactive” in each case.
As for `COc1cccc2c1C(=O)c1c(O)c3c(c(O)c1C2=O)C[C@@](O)(C(=O)CO)C[C@H]3O[C@H]1C[C@H](N)[C@H](O)[C@H](C)O1`, the Potency in experiment [1] was 485 nM (active); in experiment [2] it was 662 nM (active); in [3] it was 611 nM (active); in experiment [4], 833 nM (active); in experiment [16], 743 nM (active); in experiment [17], 522 nM (active). Further, the Potency is 1470 nM (active) in [7]; 369 nM (active) in [8]; 3690 nM (active) in [9]; 928 nM (active) in experiment [18]; 293 nM (active) in experiment [11]; 261 nM (active) in experiment [19]. Moreover, in experiment [15], the Potency result was “inactive”.
